# Data as given in paper PMC4552634, “A New Set of Chemical Starting Points with Plasmodium falciparum Transmission-Blocking Potential for Antimalarial Drug Discovery” (PLoS ONE, 2015).
# The campaign covered roughly 13,000 compounds. About 3,200 (25%) showed an effect of 50% or more. This is one part of the list.
# System: P. falciparum stage V gametocytes
# Design: BacTiter-Glo ATP luminescence viability of purified stage V gametocytes in 384-well plates, per cent inhibition versus DMSO
# Details: 48 h, 5 µM; inhibitor
row,Compound,% Inhibition [%]
1,CCN(CC)c1ccc2nc(N)nc(N)c2c1Cl [TCMDC-137857],-7.537
2,Cc1c(Cl)cccc1NC(=S)NN=Cc1ccccn1 [TCMDC-125487],106.6
3,CCS[C@@H]1O[C@H](COC(=O)c2ccccc2)[C@H](OC(=O)c2ccccc2)[C@H](OC(=O)c2ccccc2)[C@H]1OC(=O)c1ccccc1 [TCMDC-137162],42.17
4,CN(C)CCOc1ccc(-c2cc(-c3ccnc(N)n3)c(-c3ccc(Cl)c(O)c3)o2)cc1 [TCMDC-141338],-4.532
5,O=C(Nc1ccc2c(c1)CN(Cc1ccc(N3CCCC3)o1)CCC2)c1cncs1 [TCMDC-134724],-13.68
6,COc1ccc2nccc([C@@H](O)CN3CCC(NC(=O)C(c4ccsc4)N4CCN(c5ccccc5OC)CC4)CC3)c2c1 (some centres unmarked) [TCMDC-140994],-19.96
7,Cc1c(F)cc(C(=O)NC2CC2)cc1-c1ccc2c(cnn2S(=O)(=O)c2ccc(F)c(F)c2)c1 [TCMDC-135239],15.38
8,CC(Cc1ccc(OCCCCOc2ccccc2)cc1)NCCC1CCCN1C (centres unmarked) [TCMDC-140017],116.2
9,O=C(Nc1ccc(-c2nc3cc4ccccc4cc3[nH]2)cc1)c1cccc(Br)c1 [TCMDC-123806],-9.366
10,CCNc1cc(C(=O)NC(Cc2ccccc2)C(O)CNC(C)(C)CCCC(C)C)c(F)c(N2CCCS2(=O)=O)c1 (centres unmarked) [TCMDC-135210],12.17
11,Cc1cc(Nc2nc(Nc3cccc(Cl)c3)nc3ccccc23)n[nH]1 [TCMDC-134695],12.71
12,O=C(Nc1cccc(OC2CCN(Cc3ccsc3)CC2)c1)c1ccc(C(F)(F)F)cc1 [TCMDC-133737],-11.34
13,COc1cccc(Nc2nc(C)cc(NC3CCN(Cc4ccccc4)CC3)n2)c1 [TCMDC-134022],-46.19
14,Nc1cccc(CNCc2cccc(-c3ccc(-c4nc5ccccc5[nH]4)s3)c2)c1.O=C(O)C(F)(F)F [TCMDC-132926],-42.76
15,O=C(c1cc(-c2cccs2)[nH]n1)N1CCN(S(=O)(=O)c2ccc(Cl)s2)CC1 [TCMDC-124701],26.12
16,Cc1cc(NC(=O)NCCN2CCC(NC(=O)c3ccc(F)cc3)CC2)c2ccccc2n1 [TCMDC-136173],91.01
17,Cc1nc(Nc2cc(Cl)ccc2O)nc(Nc2cc(Cl)ccc2O)c1[N+](=O)[O-] [TCMDC-125765],-25.8
18,Cc1c(NC(=O)COc2ccc(Cl)cc2C(=O)c2cc(F)cc(C(F)(F)F)c2)ccc2ncsc12 [TCMDC-138907],4.382
19,CCc1cn2c3c(cc(C(=O)N[C@@H](Cc4cccc(Cl)c4)[C@H](O)CNC4CCCCC4)cc13)N(C)S(=O)(=O)CC2 [TCMDC-135649],39.17
20,Cc1cccc2[nH]c(-c3cccc(-c4ccc(NC(=O)c5cccc(C(N)=O)c5)cc4)c3)nc12 [TCMDC-132201],3.68
21,Nc1cc2c(C3CCN(CC4CCN(C(=O)/C=C/c5ccc(Cl)c(Cl)c5)CC4)CC3)c[nH]c2cn1 [TCMDC-140133],101.5
22,CC(=O)c1ccc(NC(=O)Nc2ccc(N(C)c3ccnc(NC4CC4)n3)cc2)cc1 [TCMDC-138767],82.68

row,Compound,% Inhibition [%]
1,Oc1ccc(CCNc2nc(NCCCOc3ccccc3-c3cccnc3)nc(N3CCNCC3)n2)cc1 [TCMDC-134137],19.58
2,CS(=O)(=O)c1ccc(CNCc2ccc(-c3cccc(-c4nc5cc(F)ccc5[nH]4)c3)cc2)cc1.O=C(O)C(F)(F)F [TCMDC-132904],15.16
3,COc1ccc2cc(CNCCCCCCNCc3ccc4cc(OC)ccc4c3)ccc2c1 [TCMDC-137797],110.4
4,COCCN(C(=O)Cc1cccs1)C(C(=O)NCc1ccc(OC)cc1)c1ccc(C(C)C)cc1 (centres unmarked) [TCMDC-125625],-2.779
5,OCC1CCN(Cc2cccc(-c3cccc(-c4nc5ccc(C(F)(F)F)cc5[nH]4)c3)c2)CC1 [TCMDC-133129],41.06
6,O=[N+]([O-])c1cc(/C=N/Nc2nc3ccccc3[nH]2)ccc1O [TCMDC-139076],6.997
7,CN(C(=O)C1(c2ccc(Cl)cc2)CC1)C1CCN(CCCCCNC(=O)/C=C/c2ccc(Cl)c(Cl)c2)CC1 [TCMDC-139987],-12.99
8,FC(F)(F)COc1c(CNCCCCCCNCc2ccc3ccccc3c2OCC(F)(F)F)ccc2ccccc12 [TCMDC-137833],67.85
9,Cc1cc(OCC2CCN(c3ccc(C(=O)NC4CC4)cn3)CC2)ccc1F [TCMDC-134031],14.38
10,Cc1cc(NCC2CCN(CC3CCCCC3)C2)nc(Nc2ccc(Cl)cc2)n1 (centres unmarked) [TCMDC-137020],-71.76
11,CC(C)COc1ccc(Cl)cc1Cc1ccc(-c2nc3ccc(F)cc3[nH]2)o1 [TCMDC-136545],33.1
12,O=C(Nc1ccc([N+](=O)[O-])cc1Cl)c1cc2ccccc2cc1O [TCMDC-123517],12.28
13,Cc1ccc(NC(=O)Nc2ccc(Cl)cc2)cc1-c1ccc(C(=O)Nc2ccncc2)cc1 [TCMDC-133702],-59.17
14,O=C(/C=C/c1ccc(Cl)cc1Cl)N1CCC(CCN2CCC(c3c[nH]c4ccccc34)CC2)CC1 [TCMDC-139711],81.98
15,O=C(Nc1ccc2c(c1)OCO2)c1cc(-c2cccnc2)nc2ccc(Cl)cc12 [TCMDC-125213],-64.78
16,COc1ccccc1-c1ccc(CNC(=O)C(CN2CCN(C)CC2)c2ccccc2)cc1 (stereo not drawn) [TCMDC-136897],12.07
17,CC(C)(NCc1ccc(OC(F)(F)F)cc1)c1nc(-c2ccc(Cl)c(O)c2)c(-c2ccncc2)[nH]1 [TCMDC-140709],-27.3
18,COc1ccc(NS(=O)(=O)c2cc(NC(=O)Cn3ccccc3=O)ccc2N2CCCCC2)cc1 [TCMDC-124874],16.03
19,Oc1ccc(Cl)cc1CN1CCC(CCOC(c2ccccc2)c2ccc(Cl)cc2)CC1 (centres unmarked) [TCMDC-136035],13.31
20,CC1(C)NC(N)=NC(=N)N1OCCCO [TCMDC-131559],-1.825
21,CCCOC(=O)C1=C(C)NC2=C(C(=O)CC(c3ccc(OC)c(OC)c3)C2)C1c1cccc(O)c1 (stereo not drawn) [TCMDC-125632],53.3
22,COc1ccccc1N1CCN(Cc2cc(C(C)C)c(C)cc2O)CC1 [TCMDC-124541],-1.392

row,Compound,% Inhibition [%]
1,CCc1nc2ccc(C(=O)OC)nc2n1Cc1ccc2oc(-c3ccccc3N)c(Br)c2c1 [TCMDC-131989],82.84
2,N=c1n(Cc2ccccc2)c2ccccc2n1CC(O)c1ccc(Cl)cc1 (stereo not drawn) [TCMDC-124078],66.41
3,Cc1[nH]c(C)c(-c2ccc(-c3ccc(C#N)cc3)nc2)c(=O)c1Br [TCMDC-136169],28.48
4,COc1ccc2nccc([C@@H](O)CN3CCC(NC(=O)c4cc5c(Cl)cc(Cl)cc5[nH]4)CC3)c2c1 [TCMDC-141039],-18.46
5,Cc1[nH]c(C)c(-c2ccc(Oc3ccc(F)cc3)cc2)c(=O)c1Br [TCMDC-137402],76.64
6,CCCCCn1c(Sc2ccc(C#N)c([N+](=O)[O-])c2)nnc1-c1cc(OC)cc(OC)c1 [TCMDC-135588],-41.27
7,CCCCc1cc(NCC)nc(Nc2ccc(F)cc2)n1 [TCMDC-134009],8.286
8,CN(C)CCOc1ccc(/C(=C(/CCCn2ccnc2)c2ccccc2)c2ccc(O)cc2)cc1 [TCMDC-138900],-20.55
9,CN(C)CCN(C)Cc1ccc(-c2cccc(-c3nc4ccccc4[nH]3)c2)cc1 [TCMDC-132567],5.675
10,Cc1cc(NC(=O)NCCN2CCC(NC(=O)c3ccc(Cl)cc3)CC2)c2ccccc2n1 [TCMDC-136171],-56.82
11,CCOC(=O)c1cn(CC)c2cc(N3CCCCC3)c(F)cc2c1=O [TCMDC-124156],35.74
12,Nc1nccc2ccc(OC3CCCCC3)cc12 [TCMDC-136543],27.41
13,CN(Cc1cccc(C#N)c1)C1CCN(c2cc(NC(=O)c3ccc(F)cc3)ccn2)CC1 [TCMDC-134974],-6.144
14,Cn1cncc1CNCc1ccc(-c2cccc(-c3nc4ccccc4[nH]3)c2)cc1.O=C(O)C(F)(F)F [TCMDC-132569],52.47
15,CCOC(=O)c1[nH]c(-c2ccc(Cl)cc2)nc1NC(=S)NCCCN1CCOCC1 [TCMDC-138877],37.64
16,O=S(=O)(NCCN1CCCC1)c1ccc(-c2ccc(CNC3Cc4ccccc4C3)cc2)cc1F [TCMDC-132237],105.2
17,O=C(NCCCCN1CCC(c2ccc3c(c2OCCO)CCCC3)CC1)c1ccc(-c2ccc(C(F)(F)F)cc2)cc1 [TCMDC-138714],98.87
18,COCc1cc(C)nc2sc(C(=O)Nc3cc(C(C)(C)C)ccc3O)c(N)c12 [TCMDC-125131],1.168
19,O=S(=O)(NCCN1CCCC1)c1ccc(-c2cccc(CNC3Cc4ccccc4C3)c2)s1 [TCMDC-132217],90.5
20,Cc1ccc(F)cc1-c1cc(N2CCCN(C(=O)c3ccc(Br)o3)CC2)ncn1 [TCMDC-125089],67.99
21,COc1cc(Nc2ccnc3ccc(C(C)(C)C)cc23)cc(OC)c1OC [TCMDC-138886],-36.54
